ROS inducer: ROS inducers in U2OS cancer cells, primary screen, cell-based, H2DCF-DA fluorescence | U2OS ROS induction | ROS induction (% of piperlongumine), % at 10 µM | 46,000 compounds, 2% hits | AID 624156, 2012; in the data active means ROS induction above about 79%, passing the limit was not always enough
Each line names hits and unclear results; the compound was inactive in the other large screens. This excerpt belongs to a sample that is enriched for hits.

COc1cccc(S(=O)(=O)NCc2ccc(C(=O)Nc3ccc4sc(C)nc4c3)cc2)c1	none
COc1ccc(OC)c(S(=O)(=O)N2CCC(C(=O)Nc3ccc4c(c3)OCCO4)CC2)c1	none
COc1ccc(NC(=O)Nc2ccc3c(c2)CC(=O)N([C@@H](C)CO)C[C@H](C)[C@H](CN(C)Cc2ccc(C(=O)O)cc2)O3)cc1	ROS inducer 133
Cc1ccc(C(=O)NC(C)C)cc1	none
C[C@@H]1CCCCO[C@H](CN(C)C(=O)Nc2ccccc2)[C@@H](C)CN([C@H](C)CO)C(=O)c2cc(NC(=O)Cc3ccccc3)ccc2O1	none
C[C@H]1CN([C@@H](C)CO)C(=O)Cc2cc(N(C)C)ccc2O[C@@H]1CN(C)Cc1ccc(C(=O)O)cc1	ROS inducer 113
C[C@@H]1CN([C@H](C)CO)C(=O)Cc2cc(NC(=O)Nc3ccc(F)cc3)ccc2O[C@H]1CN(C)Cc1ccc(C(=O)Nc2ccccc2N)cc1	none
O=c1cc(-c2ccccc2)oc2cc(O)cc(O)c12	none
C[C@@H]1CN([C@H](C)CO)C(=O)c2cc(NC(=O)CCCN(C)C)ccc2O[C@@H]1CN(C)C(=O)NC1CCCCC1	none
CC(C)CCN(C)C1CCN(S(=O)(=O)c2cccc(Cl)c2)CC1	none
COc1ccc(CN(C)C[C@@H]2Oc3ccc(NC(=O)Cc4ccccc4)cc3CC(=O)N([C@@H](C)CO)C[C@@H]2C)cc1	none
CN1CCN(NC(=O)CCN2C(=O)/C(=C\c3ccccc3)SC2=S)CC1	none
O=c1c2cnn(-c3ccccc3)c2ncn1C/C=C/c1ccccc1	none
COCCOC(=O)N1C(=O)[C@@]2(c3cc(C#CC4(O)CCCCCC4)ccc31)[C@H](C(=O)N1CCN(c3ncccn3)CC1)[C@H]1C(=O)O[C@H](c3ccccc3)[C@H](c3ccccc3)N1[C@@H]2c1ccc(O)cc1	none
Cc1nc2c(=O)oc3ccccc3c2n1-c1ccccc1	none
C[C@@H]1CN([C@H](C)CO)C(=O)Cc2cc(NC(=O)Cc3ccccc3)ccc2O[C@@H]1CN(C)Cc1ccc(Oc2ccccc2)cc1	ROS inducer 95
C[C@@H]1CN([C@H](C)CO)C(=O)Cc2cc(NC(=O)Cc3cn(C)c4ccccc34)ccc2O[C@H]1CN(C)S(=O)(=O)c1ccc(F)cc1	none
COC(=O)c1ccc(-n2nnnc2SCCCC(=O)c2ccc(F)cc2)cc1	none
C[C@@H]1CN([C@H](C)CO)C(=O)Cc2cc(NS(=O)(=O)c3cn(C)cn3)ccc2O[C@H]1CN(C)Cc1ccc(C(=O)Nc2ccccc2N)cc1	none
COc1ccc(S(=O)(=O)Nc2cccc3c2O[C@H](CN(C)Cc2ccc(-c4ccccc4)cc2)[C@H](C)CN([C@H](C)CO)C3=O)cc1	ROS inducer 95.6
CC1=NN(C(=O)COc2cc(C)cc(C)c2)C(O)(C(F)(F)F)C1 (stereo unspecified)	none
Cc1noc(C)c1S(=O)(=O)N(C)C[C@H]1Oc2c(NS(=O)(=O)c3ccccc3)cccc2C(=O)N([C@@H](C)CO)C[C@H]1C	none
C[C@@H]1CN([C@@H](C)CO)C(=O)Cc2cc(NC(=O)Cc3cn(C)c4ccccc34)ccc2O[C@@H]1CN(C)Cc1ccc(Oc2ccccc2)cc1	ROS inducer 122
Cc1nnc(Sc2ccc(/C=N/NC(=O)c3ccccn3)o2)n1C	none
CC(C)NC(=O)N(C)C[C@H]1Oc2ccc(NC(=O)Cc3cn(C)c4ccccc34)cc2C(=O)N([C@H](C)CO)C[C@H]1C	none
Cc1noc(C)c1S(=O)(=O)N(C)C[C@H]1Oc2ccc(NC(=O)Nc3ccccc3)cc2CC(=O)N([C@@H](C)CO)C[C@H]1C	none
COc1ccc(-c2oc3ncn(CCO)c(=N)c3c2-c2ccc(OC)cc2)cc1	none
CC(C)CCNC(=O)c1cnn2c(C(F)(F)F)cc(-c3ccco3)nc12	ROS inducer 119
COc1ccc(NC(=O)N(C)C[C@@H]2Oc3ccc(NC(=O)C4CC4)cc3CC(=O)N([C@H](C)CO)C[C@H]2C)cc1	ROS inducer 120
C[C@@H]1CN([C@H](C)CO)C(=O)Cc2cc(NC(=O)CCN3CCOCC3)ccc2O[C@@H]1CN(C)C	ROS inducer 125.6
C[C@@H]1CCCCO[C@@H](CN(C)C(=O)Nc2ccc3c(c2)OCO3)[C@@H](C)CN([C@H](C)CO)C(=O)c2cc(NC(=O)NC3CCCCC3)ccc2O1	ROS inducer 121.1
C=CCNC(=O)c1cnn2c(C(F)(F)F)cc(-c3cccs3)nc12	none
C[C@H]1CN([C@@H](C)CO)C(=O)c2cc(NC(=O)NC3CCCCC3)ccc2O[C@H]1CN(C)S(C)(=O)=O	none
C[C@@H]1CN([C@@H](C)CO)C(=O)Cc2cc(NC(=O)CCN3CCOCC3)ccc2O[C@@H]1CN(C)Cc1ccc(Oc2ccccc2)cc1	none
C[C@H](CO)N1C[C@H](C)[C@H](CN(C)Cc2ccc(Oc3ccccc3)cc2)Oc2c(NC(=O)Nc3ccc(F)cc3)cccc2C1=O	none
COc1ccc(NC(=O)N(C)C[C@@H]2Oc3c(NS(=O)(=O)c4ccccc4)cccc3C(=O)N([C@@H](C)CO)C[C@@H]2C)cc1	none
C[C@@H]1CCCCO[C@@H](CN(C)C(=O)Nc2ccccc2)[C@@H](C)CN([C@H](C)CO)C(=O)c2cc(NC(=O)Cc3ccccc3)ccc2O1	none
COc1ccc(S(=O)(=O)Nc2ccc3c(c2)C(=O)N([C@@H](C)CO)C[C@@H](C)[C@H](CN(C)C(=O)Nc2ccccc2)O3)cc1	none
COc1ccccc1NC(=O)CSc1ncn(-c2ccccc2)n1	none

Screens from PubChem BioAssay.
